Experimental data as given in ChEMBL document CHEMBL3433997, “St. Jude Leishmania screening dataset” (2016).

What was measured:
Format in all cases: functional
[1] = biological target: Solute carrier family 2, facilitated glucose transporter member 1 (Homo sapiens) (UniProt P11166); assay: ST_JUDE_LEISH: Cytotoxicity at 2uM final concentration against transgenic Leishmania Mexicana promastigotes LmGLUT1 that are glucose transport deficient and complemented with the human glucose transporter GLUT1. Activity is measured by DNA content using SYBR green in vitro
[2] = biological target: Hexose transporter 1 (Plasmodium falciparum) (UniProt O97467); assay: ST_JUDE_LEISH: Cytotoxicity at 2uM final concentration against transgenic Leishmania Mexicana promastigotes LmPfHT that are glucose transport deficient and complemented with the Plasmodium falciparum hexose transporter. Activity is measured by DNA content using SYBR green in vitro
[3] = biological target: Glucose transporter (Leishmania mexicana) (UniProt O61059); assay: ST_JUDE_LEISH: Cytotoxicity at 2uM final concentration against transgenic Leishmania Mexicana promastigotes LmGT2 that are glucose transport deficient and complemented with the L. Mexicana glucose transporter 2. Activity is measured by DNA content using SYBR green in vitro

Solute carrier family 2, facilitated glucose transporter member 1 (Homo sapiens), sequence (P11166 whole entry): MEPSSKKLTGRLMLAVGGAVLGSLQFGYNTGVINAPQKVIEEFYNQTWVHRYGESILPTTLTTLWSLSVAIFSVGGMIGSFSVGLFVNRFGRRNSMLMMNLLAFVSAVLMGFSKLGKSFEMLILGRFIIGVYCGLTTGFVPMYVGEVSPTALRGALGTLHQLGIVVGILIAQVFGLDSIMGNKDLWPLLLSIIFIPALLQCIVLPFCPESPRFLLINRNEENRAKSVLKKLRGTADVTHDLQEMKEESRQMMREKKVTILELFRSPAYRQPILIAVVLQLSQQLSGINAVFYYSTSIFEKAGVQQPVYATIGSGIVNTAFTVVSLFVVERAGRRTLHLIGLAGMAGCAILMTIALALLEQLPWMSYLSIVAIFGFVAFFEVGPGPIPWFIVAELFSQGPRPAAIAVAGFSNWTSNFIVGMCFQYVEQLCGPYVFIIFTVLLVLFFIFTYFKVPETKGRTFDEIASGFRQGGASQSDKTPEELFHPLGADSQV

Row | SMILES | inhibition [1] | inhibition [2] | inhibition [3]
1 | Clc1ccc(OCc2ccccc2)c(Cc2ccc(-c3nc4cnccc4[nH]3)o2)c1 | 0.59% | 2.01% | 0.25%
2 | CC(=O)Nc1ccc(C(=O)Nc2cccc(-c3ccc(-c4nc5ccccc5[nH]4)s3)c2)cn1 | 4.38% | 1.07% | 5.88%
3 | Cc1noc(-c2cccs2)c1C(=O)NC(C)c1cccc2ccccc12 (centres undefined) | -0.34% | 0.45% | 0.18%
4 | COc1cc(Cc2cnc(N)nc2N)cc(OCC(C)(C)C(=O)O)c1OC | -1.6% | -1.08% | -0.23%
5 | COc1ccc2nccc(N3CCC(NCCNCc4cc5c(cn4)OCCO5)C3)c2n1 (centres undefined) | 2.14% | 2.64% | 3.54%
6 | O=[N+]([O-])c1cccc(CNCC2CCN(Cc3ccc(O)cc3)CC2)c1 | 21.4% | 5.62% | 2.59%
7 | FC(F)(F)c1ccc2c(C=Cc3ccncc3)c[nH]c2c1 | 3.67% | 3.37% | 4.76%
8 | COc1ccc2c(c1)CC1CN(CCCCNC(=O)c3ccc(NC(=O)c4cc(Cl)cc(Cl)c4)cc3)CCN1C2 (centres undefined) | 3.25% | 4.38% | 3.79%
9 | O=C(CCCCCNC(=O)c1ccc(O)c(-c2cccc(C(F)(F)F)c2)c1)NCCN1CCCCC1 | 5.39% | 4.36% | 0.5%
10 | O=S(=O)(NCCN1CCCC1)c1ccc(-c2ccc(CNCc3ccccc3)cc2)cc1F | 3.64% | 3.01% | 0.32%
11 | Cc1cc2nc(-c3ccc(/C=C/C(=O)NCCCc4ccccc4)cc3)[nH]c2cc1C | 4.43% | 2.87% | 1.65%
12 | CCCc1cc(NC2CCN(C)CC2)nc(Nc2cccc(OC)c2)n1 | 8.68% | 6.18% | 6.84%
13 | C[C@H](NC(=O)[C@H](Cc1ccccc1)NC(=O)OC(C)(C)C)C(=O)N[C@@H](CC1CCCCC1)C(O)CN (some centres undefined) | -1.66% | 0.84% | -1.53%
14 | NC(=O)c1cnc2cc(-c3ccoc3)ccc2c1Nc1ccc(NC(=O)Nc2ccccc2Cl)cc1 | 2.28% | 0.16% | -3.01%
15 | COc1ccc(NC(=O)Nc2ccc(-c3ccncc3)c(Cl)c2)cc1N1CCN(C)CC1 | -1.37% | -0.91% | -2.2%
16 | Cc1ccc2nc(C)n(C3CCN(C(=O)Cc4ccccc4C)CC3)c2c1 | 5.4% | 8.18% | 4.9%
17 | Cc1cc(NC(=O)Nc2cccc(Cl)c2Cl)c2ccccc2n1 | 6.15% | 6.44% | 2.66%

Row | SMILES | inhibition [1] | inhibition [2] | inhibition [3]
18 | CCNC(=O)Nc1ccc(N(C)c2ccnc(Nc3ccc(CS(C)(=O)=O)cc3)n2)cc1 | 13.5% | 12.2% | 9.58%
19 | COc1cc(C(=O)NCCCN2CCN(c3cc(Cl)ccc3OC)CC2)ccc1-c1nc2cc(Cl)c(Cl)cc2[nH]1 | 6.79% | 6.15% | 5.03%
20 | O=C(Nc1cccc(C(F)(F)F)c1)Nc1ccc(F)c([N+](=O)[O-])c1 | 2.84% | 3.09% | -0.74%
21 | CCc1c[nH]c2c(N(c3ccccc3)S(C)(=O)=O)cc(C(=O)N[C@@H](Cc3ccccc3)[C@H](O)CNC(C)(C)CCCC(C)C)cc12 | 0.74% | 1.65% | 0.18%
22 | CC(C)COc1ccc(Cl)cc1Cc1nc(-c2nc3ccc(CN4CCCCC4)cc3[nH]2)co1 | 4.83% | 3.69% | 2.91%
23 | Fc1ccc2[nH]c3c(NCCN4CCCCC4)ncnc3c2c1 | -3.47% | -0.73% | -1.11%
24 | CCCC(C)Nc1nc(C)cc(NCCC(=O)Nc2ccccc2)n1 (centres undefined) | 6.84% | 8.38% | 2.55%
25 | CCCCCN1CCCN(Cc2cccc(NC(=O)c3ccc(Cl)c(Cl)c3)c2)CC1 | -3.68% | 0.02% | 2.58%
26 | Cc1cccc(CN2CCCN(Cc3ccc(C(=O)Nc4ccc(Cl)cc4)cc3)CC2)c1 | 11.2% | 11.3% | 7.83%
27 | Cc1cccc2nc(-c3ccc(-c4cccc(NC(=O)C(C)CN5CCN(C)CC5)c4)cc3)[nH]c12 (centres undefined) | 3.33% | 0.81% | 5.85%
28 | Clc1cc(Br)ccc1-c1ccc(CNCC2CCNCC2)o1 | 0.75% | -0.1% | 1.69%
29 | O=c1cc(NCCC(CNCc2cc3ccccc3o2)NCc2cc(Br)cc(Br)c2)[nH]c2ccccc12 (centres undefined) | 0.2% | 0.33% | 2.33%
30 | CCCCc1ccccc1NS(=O)(=O)c1ccc(OC)c(N2CCNCC2)c1 | -0.96% | -3.65% | -2.27%
31 | COc1ccc(C(=O)CCC(=O)N(Cc2ccc(-c3ccc(CNCCc4ccc(S(C)(=O)=O)cc4)cn3)cc2)C(C)CN(C)C)cc1F (centres undefined) | 3.43% | 3.18% | 2.85%
32 | COc1cc(NC(=O)/C=C/c2cc(F)cc(F)c2F)cc(OCCN2CCN(CCN3CCOCC3)CC2)c1 | 3.46% | 1.58% | 2.54%
33 | N#Cc1ccc(CN2CCC(Oc3ccc(NC(=O)c4cccs4)cc3)C2)cc1 (centres undefined) | 2.68% | -0.99% | 0.05%
